The results in this text go back to PubChem BioAssay (Tox21).

Records with an inconclusive call do not appear. Activity calls are given as the source filed them. Calls follow the shape of the dose curve; as a rule, active = well fitted activation curve with a large enough effect in the signal ratio in the repeat runs, with a control signal flat (not every such curve was filed as active); inconclusive = weak or mixed curves, or effect the other way; inactive = no such curve, though single readings can be large or run the other way; the % refers to the signal ratio.
% is scaled to controls: 0 for no effect and ±100 for the full control effect.

The assay deals with Androgen receptor (Homo sapiens) (UniProt P10275). In words: qHTS assay to identify small molecule agonists of the androgen receptor (AR) signaling pathway (AID 743036). As to conditions: HEK293 AR-UAS-bla GripTite, beta-lactamase FRET ratio, 16 h; series mostly up to 62.4 µM. The source says: U.S. Tox21 Program National Center for Advancing Translational Sciences [NCATS] NIH Chemical Genomics Center [NCGC] U.S. Environmental Protection Agency [EPA] National Institutes of Environmental Health Sciences [NIEHS] National Toxicology Program [NTP] U.S. Food and Drug Administration [FDA] Tox21 Assay Overview: Androgen receptor (AR), a nuclear hormone receptor, plays a critical role in AR-dependent prostate cancer and other androgen related diseases. Endocrine disrupting chemicals (EDCs) and their interactions with steroid hormone receptors like AR may cause disruption of normal endocrine function as well as interfere with metabolic homeostasis, reproduction, developmental and behavioral functions. To identify the compounds that activate AR signaling, GeneBLAzer AR-UAS-bla-GripTite cell line (Invitrogen, Carlsbad, CA, USA) containing a beta-lactamase reporter gene under the control of an Upstream Activator Sequence (UAS) stably integrated into HEK293 cells was used to screen the Tox21 10K compound library.
Chain of Androgen receptor (Homo sapiens) (P10275 whole entry, looked up): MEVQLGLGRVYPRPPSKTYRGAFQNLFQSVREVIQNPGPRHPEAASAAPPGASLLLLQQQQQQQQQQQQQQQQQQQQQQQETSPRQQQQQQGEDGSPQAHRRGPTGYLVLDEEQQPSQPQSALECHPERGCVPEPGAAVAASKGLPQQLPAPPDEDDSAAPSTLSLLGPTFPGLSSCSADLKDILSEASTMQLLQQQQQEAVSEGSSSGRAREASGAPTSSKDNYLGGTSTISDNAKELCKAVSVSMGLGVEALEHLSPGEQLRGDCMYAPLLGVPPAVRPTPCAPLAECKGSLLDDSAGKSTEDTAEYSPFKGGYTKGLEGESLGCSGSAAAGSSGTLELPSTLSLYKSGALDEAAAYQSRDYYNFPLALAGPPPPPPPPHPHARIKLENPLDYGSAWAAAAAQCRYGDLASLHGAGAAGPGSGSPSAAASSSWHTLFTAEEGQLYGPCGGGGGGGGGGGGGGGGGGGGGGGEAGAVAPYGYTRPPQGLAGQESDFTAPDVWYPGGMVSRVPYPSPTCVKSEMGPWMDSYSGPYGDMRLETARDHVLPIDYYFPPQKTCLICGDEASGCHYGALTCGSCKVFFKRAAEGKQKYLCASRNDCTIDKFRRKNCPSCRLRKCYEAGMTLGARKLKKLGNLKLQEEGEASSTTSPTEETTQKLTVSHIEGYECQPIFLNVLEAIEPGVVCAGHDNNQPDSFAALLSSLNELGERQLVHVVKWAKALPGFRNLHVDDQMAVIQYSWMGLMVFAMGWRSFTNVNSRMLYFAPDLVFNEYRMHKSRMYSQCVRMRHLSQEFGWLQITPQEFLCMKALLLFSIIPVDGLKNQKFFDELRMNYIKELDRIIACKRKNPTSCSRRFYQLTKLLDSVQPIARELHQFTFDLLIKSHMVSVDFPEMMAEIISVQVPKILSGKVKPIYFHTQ
Tox21 Assay Protocol Summary: AR-bla cells were dispensed at 2,000 cells/6 uL/well of assay medium into black wall/clear-bottom 1536-well plates using a Multidrop Combi (ThermoFisher Scientific, Waltham, MA) dispenser. After the assay plates were incubated at 37C and 5% CO2 for 4 h, 23 nL of compounds dissolved in DMSO, positive controls or DMSO only was transferred to the assay plate by a Pintool station (Kalypsys, San Diego, CA). The plates were incubated at 37C and 5% CO2 for 16 h. Then 1 uL of LiveBLAzerTM B/G FRET substrate was added using a Bioraptr Flying Reagent Dispenser (FRD) workstation (Beckman Coulter, Indianapolis, IN, USA). The plates were incubated at room temperature for 2 h, and fluorescence intensity was measured by an Envision plate reader (PerkinElmer, Shelton, CT).
`COCc1nnc(-c2ccc[n+]([O-])c2)n1-c1c(Cl)c(Cl)cc2[nH]c(=O)c(=O)[nH]c12`: the outcome was inactive.

For `O=C[C@@H](O)[C@H](O)[C@H](O)CO`, the outcome was inactive.

Regarding `NNC(=O)OCc1ccccc1`, the outcome was inactive.

In the case of `C[C@@H](CN1CC(=O)NC(=O)C1)N1CC(=O)NC(=O)C1`, the outcome was inactive.

For `CCc1ncc(C)[nH]1`, the outcome was inactive.

Consider `CSC(=O)c1cccc2nnsc12`, for which the outcome was inactive.

Regarding `N[C@H]1C(O)O[C@H](CO)[C@@H](O)[C@@H]1O` (stereo partly specified), the outcome was inactive.

For the compound `CC(=O)OC1CCC(C(C)(C)C)CC1` (stereo unspecified), the outcome was inactive.

In the case of `C/C(=N\O)c1ccc(OCC(=O)N2CCCCC2)cc1`, the outcome was inactive.

On to `CC(C)OC(=O)C(C(=O)OC(C)C)=C1SC=CS1`, for which the outcome was inactive.

As for `CC12CCCC=C1C(=O)OC2=O` (stereo unspecified), the result was inactive.

For `COc1cc(OC)cc(OC)c1`, the outcome was inactive.

For the compound `Cc1ccc(N)nc1`, the result was inactive.

Consider `Cc1ccc2cccnc2c1`, for which the result was inactive.

Take `O=C1c2ccccc2C(=O)N1CO`: the result was inactive.

With `CC(O)C(CO)C(C)O` (stereo unspecified), the outcome was inactive.

For `CC(CN1CC(=O)NC(=O)C1)N1CC(=O)NC(=O)C1` (stereo unspecified), the outcome was inactive.

As for `C=CCN1CCc2nc(N)sc2CC1`, the outcome was inactive.

Regarding `CC(C)CC(O)Cc1ccccc1` (stereo unspecified), the result was inactive.

Turning to `CCCCCCCCC1CO1` (stereo unspecified), the outcome was inactive.

Consider `COC(C)(C)CC(C)=O`, for which the outcome was inactive.

As for `Nc1cc(S(=O)(=O)O)ccc1O`, the outcome was inactive.

In the case of `CC(C)(C)NCC(O)COc1cccc2c1CCC(=O)N2` (stereo unspecified), the outcome was inactive.

Consider `CCOC(=O)[C@H](CCc1ccccc1)N[C@H]1CS[C@H](c2cccs2)CN(CC(=O)O)C1=O`, for which the result was inactive.

Consider `CC1(C)C(=O)C(C)(C)C1=O`, for which the outcome was inactive.

As for `C/C(Cl)=C/CCl`, the outcome was inactive.

Take `CCCC(=O)C(CC)Sc1ccoc1C` (stereo unspecified): the outcome was inactive.

For `CCCCCCCCCCCCCCCCN(C)C`, the activation is -6% [at 6.9 µM] (inactive).

On to `Cc1ccc(O)c(C(=O)c2ccccc2)c1`, for which the outcome was inactive.

In the case of `N#Cc1ccccc1C#N`, the outcome was inactive.

For the compound `CC/C=C\CCOC(=O)c1ccccc1`, the result was inactive.
